# Experimental data published in ChEMBL document CHEMBL4513216, “Probing the Open Global Health Chemical Diversity Library for Multistage-Active Starting Points for Next-Generation Antimalarials” (ACS Infect Dis, 2020).
# Out of some 69,000 compounds screened, about 8,600 (12%) showed an effect of 50% or more. The full list was thinned out, with strong results kept by preference.
# Tested on: Plasmodium berghei
# Assay: Screen against P. berghei liver stage (PbLuc), transformed with Luciferase, at 10uM
# Type: functional, HepG2
# Conditions: tested at 10 uM
row,SMILES,INHIBITION [%]
1,O=C(c1cn(CC(=O)N2CCCCC2)c2ccccc12)C1CC1,13.94
2,CCCNC(=O)NC(C)c1ccccn1 (stereo unspecified),21.2
3,CCN1C(=O)C(C#N)=C(C)/C(=C/C2=Cc3ccccc3OC2)C1=O,51.7
4,CN1CCC(Cc2cnc3ccccc3c2)C1 (stereo unspecified),45.2
5,CC(C)CNC(=O)NC(=O)CNc1ccccc1SCC(C)C#N (stereo unspecified),-7.9
6,Cc1ccc(-c2nc(CNC3CCc4ncnn4C3)no2)cc1 (stereo unspecified),0.411
7,Cc1ncc(CN2CCc3c(nc4cc(C5CC5)nn4c3O)C2)n1C,47.1
8,c1cc(CN2CCOCC3(CCN(CC4CCOCC4)CC3)C2)ccn1,39.2
9,Clc1nc2ccccn2c1CNCC1CN(C2CC2)CCO1 (stereo unspecified),-34.4
10,CCc1ncnc(N2CCOCC2CCO)c1F (stereo unspecified),6.94
11,COc1cc(N2CC[C@@H]3O[C@@H](c4ccncn4)C[C@H]3C2)ncn1,73.2
12,CNc1nc(C)c(C(=O)N2CCCCC2CN2CCCCCC2)s1 (stereo unspecified),50
13,CCSCCNC(=O)c1cnc(-c2ccccc2)nc1O,40.3
14,CCc1noc(C(C)N2CCN(CCN3CCCC3=O)CC2)n1 (stereo unspecified),-0.113
15,CN(C)CCN1CCO[C@@H]2CCN(C(=O)c3cccn3C)CC[C@H]21,-16.2
16,COCC1CN(C(=O)c2cccs2)Cc2nccn2C1 (stereo unspecified),67.5
17,CN(C)Cc1cn(CC2CCCN(c3nccc4occc34)C2)nn1 (stereo unspecified),34.9
18,COc1ncc(-c2nccn2CCN(C)C)cn1,-13.2
19,CCS(=O)(=O)NCCN1CCN(C(C#N)c2ccccc2)CC1 (stereo unspecified),19.4
20,Cc1cc(C)n(CC2CCCN2C(=O)Cc2c(C)nn(C)c2C)n1 (stereo unspecified),-43.5
21,O=C(NCCC(=O)N1CCCCCCC1)c1ccoc1,-18
22,CC(=O)c1cccc(NC(=O)Cn2cc(-c3ccccc3)ncc2=O)c1,17
23,CCC(C)(COc1ncccc1Cl)NCC(=O)NCC(C)C (stereo unspecified),57.4
24,CC(=O)N(C)Cc1ccccc1NC(=O)c1ccccc1C,-19.55

row,SMILES,INHIBITION [%]
1,CN(C)CCOCC1CN(Cc2ccc(F)cc2)Cc2nnn(C)c21 (stereo unspecified),33.2
2,CCNC(=O)NCCc1csc(N2CCCC2)n1,39.7
3,CCn1cc(CN2CCCCC2CCn2ccnc2C)cc1C#N (stereo unspecified),29.2
4,O=C(Cn1ccc2ccccc21)Nc1cc(N2CCOCC2)ncn1,30.5
5,CCc1nc(N2CCN(c3ncccn3)CC2)c2cnn(C)c2n1,-3.55
6,O=C(Nc1cc(F)ccc1OCC1CCCO1)NC1CC1 (stereo unspecified),-12.1
7,Cc1ccc(OCCN(C)C(=O)CCCC(N)=O)c(C)c1,-7.65
8,Cc1ccc(C)c(S(=O)(=O)NC(=O)c2ccc(C)[nH]c2=O)c1,52.3
9,N#Cc1ccccc1OCCN1CCn2c(nnc2C2CC2)C1,39.5
10,Cc1cccc(CN2C[C@@H]3COC[C@]3(CNC(=O)c3cccn3C)C2)n1,-17.1
11,CNC(=O)CNC1CC2(CCN(c3ncccn3)CC2)c2ccccc21 (stereo unspecified),2.4
12,CCOCCCNC(=O)N(C)Cc1ccc(SC)c(OC)c1,12.6
13,CCS(=O)(=O)N1CCCC(Cc2cnccn2)C1 (stereo unspecified),56
14,CC(=O)N1CCC(c2ccnc(Nc3cc(C(F)(F)F)ccn3)n2)C1 (stereo unspecified),2.55
15,Cc1nc(CN2CCc3nc(NC(C)C)nc(C)c3C2)cs1,46.7
16,CCC1=NC(SCC(=O)c2ccccc2)c2cc(CC)sc2N1 (stereo unspecified),79.7
17,Cn1c(CN2CCN(c3cccnc3)CC2)cc2ccccc21,27.4
18,O=C(C1CCCOC1)N1CCCc2ccccc21 (stereo unspecified),-21
19,Cc1nn(C)c2nc(N(Cc3ccccn3)CC3CCCO3)sc12 (stereo unspecified),3.17
20,CC(NS(N)(=O)=O)c1ccc(OCc2ccc(F)cc2)cc1 (stereo unspecified),14.6
21,Cn1ccnc1CN1CCCC2(CCN(CC3CCCO3)CC2)C1 (stereo unspecified),38.1
22,COc1cc(F)c(CN2CC[C@@](O)(C3CC3)[C@H](C)C2)cc1OC,-39.2
23,CCC(C)Oc1ccc(CNCCNC(C)=O)cc1Cl (stereo unspecified),60.2
24,CC(C)C(O)CNC(=O)Nc1cnn(Cc2ccccc2)c1 (stereo unspecified),4.82

row,SMILES,INHIBITION [%]
1,COCCOCC(=O)N(Cc1cccc(C)c1)C(C)C,5.94
2,Cc1ccc(CCNC(=O)NCCCC(N)=O)c(C)c1,-18.6
3,CCN1CC(C(=O)NCCCc2nc(C)c(C)s2)CC1=O (stereo unspecified),45.8
4,COc1cccc2c1OCC(CNc1cc(N)nc(SC)n1)C2 (stereo unspecified),1.94
5,COc1cccc(NC(=O)NCC(O)c2ccc(F)cc2F)c1 (stereo unspecified),-3.7
6,Cc1ccc(S(=O)(=O)N2CCC(Oc3ccccn3)CC2)c(C)c1,78.2
7,Cc1cccc(-n2ncc3c2CCCC3NCc2cccc(O)c2)c1C (stereo unspecified),31.9
8,Cc1cc(OC(F)F)c(C(=O)N2CCC(CN(C)C)CC2)s1,-9.44
9,CC(C)c1cc(N[C@@H](CO)C(N)=O)n2nccc2n1,42.3
10,COc1ccc(-n2cc3[nH][nH]c(=O)n3c2=O)cc1,-3
11,CCCC(N)CNS(=O)(=O)Cc1cccc(C#N)c1 (stereo unspecified),39.3
12,COc1ccc(C(=O)N2CCN(C(=O)CCCc3cn[nH]c3)CC2)cc1,26.4
13,CCCN(CCC)S(=O)(=O)N(C)Cc1ccncc1,53.4
14,Cc1ccc(S(=O)(=O)NCCc2nnc[nH]2)c2cccnc12,33.7
15,Cc1ccc(N2CC[C@@H]3[C@@H]2CCN3C(=O)Cc2ccsc2)nn1,55.7
16,CCOC(=O)N1CCC(OC)c2ccccc2N(CC(=O)NC)C(=O)C1 (stereo unspecified),42.7
17,COCCN1C[C@@H]2CN(Cc3ccc(C)s3)CCC[C@]2(C(=O)O)C1,24.9
18,Cc1nn(C)c(N(C)C)c1CNCc1ccc(OCC(N)=O)cc1,3.45
19,CC(C)Nc1nc(N2CCCC2)nc2c1CN(c1ncc(F)cn1)CC2,65.8
20,O=C1CN(C(=O)C2CCCCC2)CC(O)CN1Cc1ccc(Cl)cc1 (stereo unspecified),-0.473
21,NCC1CCC(C(NC(=O)CC2CCCCC2)c2ccccn2)CC1 (stereo unspecified),38.2
22,Cc1cccc(CN2CCC3(CCCN(CC(=O)N(C)C)C3)C2)n1 (stereo unspecified),51.2
23,COCc1cncc2c1CCN(Cc1cccnc1)C2,24.8
